We go through nine compounds from PubChem BioAssay.

The source made the active and inactive calls. Unless noted, no rule for the calls is given here.

The nature of assay [1]: A549 cell viability effects, profiling panel, calcein-AM fluorescence, 48 h, basal (AID 1162). Also: test concentration not given here. Particulars: higher = more signal.
Assay [2] is described as follows: adipocyte viability effects, profiling panel, cell-based, 3T3-L1 adipocytes, calcein-AM fluorescence, 48 h, basal (AID 1163). Also: test concentration not given here. To be noted: 3T3-L1 adipocytes viability, higher = more signal.
Assay [3] in a line: HepG2 cell viability effects, profiling panel, calcein-AM fluorescence, 48 h, basal (AID 1164). Also: test concentration not given here. Particulars: higher = more signal.
Assay [4] can be described thus: MM1S cell viability effects, profiling panel, calcein-AM fluorescence, 48 h, basal (AID 1165).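 Also: viability of MM1S multiple myeloma cells under basal unstimulated conditions; test concentration not given here.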 To be noted: higher = more signal.
Assay [5] is described as follows: basal RPMI8226 viability, no added stimulus, profiling panel, cell-based, calcein-AM fluorescence, 48 h, PK04 Diversity Set (AID 1166).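 Also: cells grown under basal conditions without added stimulus; test concentration not given here.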 To be noted: RPMI8226 myeloma viability, higher = more signal.
Assay [6] in a line: basal HepG2 mitochondrial membrane potential changes, profiling panel, cell-based, JC-1 fluorescence, 24 h, 100 nL compound (AID 1167). Also: test concentration not given here. To be noted: higher = more signal.
Assay [7] can be described thus: basal 3T3-L1 adipocyte mitochondrial potential changes, profiling panel, cell-based, JC-1 fluorescence, 3T3-L1 adipocytes, 24 h, 100 nL compound (AID 1168). Also: test concentration not given here. Particulars: JC-1 mitochondrial fluorescence, higher = more signal, called active from +8 up or from −8 down.
Assay [8] can be described thus: basal RPMI8226 mitochondrial membrane potential changes, profiling panel, cell-based, JC-1 fluorescence, 24 h, 100 nL compound (AID 1169). Also: test concentration not given here. Particulars: RPMI8226 myeloma, JC-1 mitochondrial potential fluorescence, higher = more signal.
A short description of assay [9]: basal MM1S mitochondrial membrane potential changes, profiling panel, cell-based, JC-1 fluorescence, 24 h, 100 nL compound (AID 1170). Also: test concentration not given here. Particulars: higher = more signal.
Assay [10] is described as follows: A549 lung cancer cell viability effects, profiling panel, resazurin fluorescence, 24 h, PK04 Diversity Set (AID 1171). Also: test concentration not given here. To be noted: higher = more signal, called active from +8 up or from −8 down.
Assay [11] can be described thus: HepG2 liver cancer cell viability effects, profiling panel, resazurin fluorescence, 24 h, PK04 Diversity Set (AID 1172). Also: test concentration not given here. To be noted: higher = more signal.
A short description of assay [12]: basal S. cerevisiae growth modulation, no modifier, primary screen, OD600, strain BY4716, 24 h, basal condition (AID 1173). Particulars: OD600, 24 h, higher = more signal, called active from +8 up or from −8 down.
Assay [13] is described as follows: MM1S myeloma cell viability, profiling panel, resazurin fluorescence, basal, 24 h, PK04 Diversity Set (AID 1174).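 Also: MM1S multiple myeloma cell line; test concentration not given here.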 Particulars: higher = more signal, called active from +8 up or from −8 down.
For assay [14], the target named is Dihydroorotate dehydrogenase (quinone), mitochondrial (Plasmodium falciparum (isolate 3D7)) (UniProt Q08210). Put plainly: PfDHODH enzyme inhibitors, primary screen, biochemical, C-terminal His tag, absorbance 600 nm (AID 1175).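 Also: recombinant parasite enzyme with a five histidine tag at its C terminus; test concentration not given here.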 To be noted: DCIP absorbance 600 nm, higher = more signal, called active from +8 up or from −8 down.
Assay [15] in a line: P. aeruginosa biofilm formation inhibitors, primary screen, strain PAO1, LB-PBS medium, absorbance 600 nm (AID 1176). Also: test concentration not given here. To be noted: P. aeruginosa PAO1 growth/biofilm, A600, 12 h; higher = more signal.
A short description of assay [16]: S. cerevisiae RM11-1a growth modifiers, primary screen, strain RM11-1a, OD600, basal, 24 h (AID 1177).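 Also: cultures grown under basal conditions with no added stressor; test concentration not given here.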 Particulars: OD600, 24 h, higher = more signal, called active from +8 up or from −8 down.
Assay [17] can be described thus: E. coli acrAB mutant growth effects, primary screen, E. coli filamentation inducers, strain DRC39, OD650, 24 h (AID 1178).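 Also: growth measured as culture turbidity by optical density at 650 nm; test concentration not given here.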 To be noted: higher = more signal, called active from +8 up or from −8 down.
Assay [18] is described as follows: E. coli acrAB mutant growth effects, primary screen, E. coli filamentation inducers, strain DRC39, OD650, 48 h (AID 1179).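 Also: screen aims at cell division blockers that make cells filament.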 Particulars: E. coli DRC39 delta-acrAB growth, higher = more signal, called active from +8 up or from −8 down.
Assay [19] can be described thus: RPMI8226 myeloma cell viability, profiling panel, resazurin fluorescence, basal, 24 h, PK04 Diversity Set (AID 1180).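 Also: RPMI8826 multiple myeloma cell line at 5000 cells per well; test concentration not given here.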 To be noted: higher = more signal.
Assay [20] has as its target E3 ubiquitin-protein ligase XIAP (Homo sapiens) (UniProt P98170). Put plainly: XIAP binders, primary screen, biophysical, small-molecule microarray, fluorescence 635 nm (AID 1181).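 Also: score merges 667 nm emission and signal to noise over triplicate slides.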 To be noted: small-molecule microarray binding, higher = more signal.

E3 ubiquitin-protein ligase XIAP (Homo sapiens), sequence (P98170 whole entry, looked up): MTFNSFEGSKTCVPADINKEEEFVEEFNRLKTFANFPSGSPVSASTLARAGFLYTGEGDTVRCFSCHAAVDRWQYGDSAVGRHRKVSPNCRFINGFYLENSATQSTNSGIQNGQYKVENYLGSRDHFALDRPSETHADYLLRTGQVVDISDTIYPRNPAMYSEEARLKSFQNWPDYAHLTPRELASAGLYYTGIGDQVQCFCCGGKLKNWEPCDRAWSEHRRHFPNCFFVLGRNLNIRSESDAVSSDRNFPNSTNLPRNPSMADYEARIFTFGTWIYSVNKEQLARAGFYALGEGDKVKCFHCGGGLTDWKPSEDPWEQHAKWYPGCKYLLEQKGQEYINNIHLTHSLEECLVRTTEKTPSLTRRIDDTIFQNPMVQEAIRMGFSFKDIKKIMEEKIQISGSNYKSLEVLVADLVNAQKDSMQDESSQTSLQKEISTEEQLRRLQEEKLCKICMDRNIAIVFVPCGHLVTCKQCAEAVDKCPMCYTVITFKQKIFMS
Dihydroorotate dehydrogenase (quinone), mitochondrial (Plasmodium falciparum (isolate 3D7)), sequence (Q08210 whole entry, looked up): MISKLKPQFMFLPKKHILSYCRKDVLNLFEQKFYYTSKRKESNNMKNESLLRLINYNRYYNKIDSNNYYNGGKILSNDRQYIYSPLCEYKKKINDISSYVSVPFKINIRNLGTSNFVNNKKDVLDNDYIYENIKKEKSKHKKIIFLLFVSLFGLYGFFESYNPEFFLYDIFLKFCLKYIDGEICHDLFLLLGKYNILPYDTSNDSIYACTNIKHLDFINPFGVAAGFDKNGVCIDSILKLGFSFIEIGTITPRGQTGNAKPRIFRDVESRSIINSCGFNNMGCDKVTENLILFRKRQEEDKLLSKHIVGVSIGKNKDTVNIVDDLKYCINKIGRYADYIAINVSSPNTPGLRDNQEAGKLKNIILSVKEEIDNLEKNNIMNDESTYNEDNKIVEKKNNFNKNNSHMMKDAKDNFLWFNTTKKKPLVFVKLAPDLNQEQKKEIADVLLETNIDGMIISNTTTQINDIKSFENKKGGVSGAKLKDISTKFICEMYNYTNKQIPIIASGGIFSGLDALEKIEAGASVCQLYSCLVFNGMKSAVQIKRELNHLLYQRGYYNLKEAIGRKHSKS

Regarding `COC(=O)[C@]1(CCS(=O)(=O)c2ccccc2)N=C(c2ccc(OCCCO)cc2)O[C@@H]1c1ccccc1N=[N+]=[N-]`, the z-score in [1] was -1.49; in assay [2], 1.78; in [3] it was -2.18; in assay [4], -2.8; in [5], -3.33; in [6], 0.811. The z-score is -0.294 (inactive) in [7]; -1.13 in assay [8]; 0.546 in [9]; -3.46 (inactive) in [10]; -1.28 in assay [11]; 0.141 (inactive) in assay [12]. Further, the z-score in assay [13] is -3.19 (inactive); in assay [15], 0.963 (inactive); in assay [16] it was 2.53 (inactive); in assay [17], 0.548 (inactive); in [18], -0.718 (inactive); in [19] it was -2.26. The composite z-score in [14] is 1.02 (inactive); in [20], -0.0502.
`CN(C)C(=O)[C@@]1(Cc2ccccc2CN=[N+]=[N-])N=C(c2ccc(OCCCO)cc2)O[C@H]1c1ccccc1N=[N+]=[N-]`: the z-score in assay [1] is -1.63; in [2] it was 2; in assay [3] it was -2.15; in assay [4] it was -3.03; in [5], -3.98; in assay [6] it was 0.129. The z-score in [7] was -0.052 (inactive); in assay [8], -1.08; in assay [9] it was -0.796; in [10] it was -2.09 (inactive); in assay [11] it was -0.699; in [12], 0.37 (inactive). Moreover, the z-score was -2.96 (inactive) in assay [13]; 0.522 (inactive) in assay [15]; 1.22 (inactive) in assay [16]; 0.776 (inactive) in assay [17]; -0.893 (inactive) in assay [18]; -3.85 in assay [19]. The composite z-score was 1.3 (inactive) in assay [14] and 0.202 in assay [20].
With `CC(C)NC(=O)[C@@]1(C)c2ccccc2C(=O)N(Cc2ccc(OC(F)(F)F)cc2)[C@H]1c1ccc(CO)cc1`, the z-score was -0.692 in [1]; 1.08 in assay [2]; 0.0903 in assay [3]; -0.0831 in assay [4]; -0.676 in assay [5]; 2.05 in assay [6]. Also, the z-score was -0.682 (inactive) in [7]; -0.547 in [8]; -1.67 in assay [9]; -0.0752 (inactive) in [10]; -1.09 in assay [11]; 0.154 (inactive) in assay [12]. Besides, the z-score in [13] is 0.796 (inactive); in assay [15] it was 0.559 (inactive); in assay [16], 0.973 (inactive); in assay [17] it was -0.048 (inactive); in assay [18], -0.6 (inactive); in assay [19], 0.959. Moreover, the composite z-score in [14] was -0.852 (inactive); in [20], -0.217.
As to `O=C(C1N=C(c2ccc(OCCCO)cc2)N(c2ccccc2)O1)N1CCCCC1` (stereo not given), the z-score was 0.775 in assay [1]; 0.936 in assay [2]; 0.772 in [3]; 0.301 in [4]; 0.609 in assay [5]; 0.223 in assay [6]. For the same compound, the z-score is -0.716 (inactive) in assay [7]; -0.779 in assay [8]; -0.313 in assay [9]; 1.07 (inactive) in assay [10]; 0.377 in [11]; -0.769 (inactive) in assay [12]. The z-score in assay [13] is 1.15 (inactive); in assay [15], -1.35 (inactive); in [16], -0.587 (inactive); in assay [17], 0.457 (inactive); in assay [18], 0.15 (inactive); in [19], 0.188. The results for the composite z-score in assay [14] and in [20] were -0.152 (inactive) and 0.0761, respectively.
For the compound `COc1ccc([C@H]2OC[C@@H]3C[C@H](Cc4ccccc4)C(=O)N32)cc1`, the z-score in [1] was -0.799; in [2] it was -0.835; in [3], -0.459; in [4], 0.191; in assay [5], -0.598; in assay [6], -0.703. Further, the z-score in [7] is 0.0558 (inactive); in assay [8] it was 0.00274; in [9], -0.393; in assay [10] it was -0.116 (inactive); in assay [11], -0.195; in assay [12], -3.69 (inactive). The z-score is 0.229 (inactive) in assay [13]; -0.145 (inactive) in assay [15]; 0.248 (inactive) in assay [16]; -0.278 (inactive) in assay [17]; -0.818 (inactive) in assay [18]; -0.627 in [19]. For the same compound, the composite z-score in assay [14] was -0.0327 (inactive); in assay [20], -0.152.
With `CC[C@@H]1O[Si](C(C)C)(C(C)C)c2c1cc(-c1cc(C)c(OC)c(C)c1)nc2-c1ccc(Oc2ccccc2)cc1`, the z-score is -0.472 in [1]; -0.25 in assay [2]; -0.601 in [3]; 0.287 in assay [4]; -0.388 in [5]; -0.557 in assay [6]. For the same compound, the z-score in assay [7] is 0.202 (inactive); in assay [8] it was 0.756; in assay [9] it was 0.207; in [10] it was 1.69 (inactive); in [11] it was 1.41; in [12] it was -0.122 (inactive). In addition, the z-score in assay [13] was 0.722 (inactive); in assay [15] it was -0.783 (inactive); in [16], -0.0894 (inactive); in assay [17] it was 0.48 (inactive); in [18], 0.424 (inactive); in assay [19], 0.51. The values for the composite z-score in assay [14] and in assay [20] were -0.148 (inactive) and 0.113, respectively.
`CC(=O)N1CC2(CC2)CC1c1ccccc1` (stereo not given): the z-score in assay [1] is -1.64; in assay [2], 0.334; in [3], -1.34; in [4], -0.386; in assay [5] it was -1.14; in assay [6] it was -1.15. Also, the z-score is -1.86 (inactive) in assay [7]; 0.0805 in [8]; 0.359 in assay [9]; -0.714 (inactive) in assay [10]; -0.603 in [11]; 1.12 (inactive) in [12]. The z-score was -1.89 (inactive) in [13]; 0.535 (inactive) in assay [15]; 0.0303 (inactive) in [16]; -0.88 (inactive) in [17]; -0.206 (inactive) in [18]; -1.36 in [19]. For the same compound, the figures for the composite z-score in [14] and in assay [20] were -0.448 (inactive) and 0.0116, respectively.
For the compound `CCCN1C(=O)[C@@]2(Cc3ccccc31)N=C(c1ccc(OCCCO)cc1)O[C@H]2c1ccccc1`, the z-score is -1.06 in [1]; 0.526 in assay [2]; -1.1 in assay [3]; -3.51 in [4]; -4.16 in assay [5]; -0.895 in [6]. Besides, the z-score in [7] was 0.201 (inactive); in assay [8], -1.16; in [9] it was -0.502; in [10] it was -1.11 (inactive); in assay [11], 0.293; in [12] it was -3.07 (inactive). Further, the z-score in assay [13] is -2 (inactive); in assay [15], -0.124 (inactive); in [16] it was 0.806 (inactive); in assay [17], -0.305 (inactive); in assay [18], -1.03 (inactive); in assay [19], -1.7. For the same compound, the composite z-score in [14] was -0.172 (inactive); in [20], -0.212.
With `COc1ccc([Si](C)(C)[C@@H]2[C@@H](CCO)O[C@]3(C(=O)N(Cc4cccc(NC(=O)[C@H](C)O)c4)c4ccccc43)[C@H]2C)cc1`, the z-score is -3.78 in [1]; -0.578 in [2]; -4.53 in assay [3]; -2.88 in assay [4]; -4.36 in assay [5]; -1.37 in assay [6]. For the same compound, the z-score was 1.5 (inactive) in assay [7]; -1.06 in assay [8]; -2.24 in assay [9]; -5.11 (inactive) in assay [10]; -5.97 in assay [11]; 0.728 (inactive) in assay [12]. In addition, the z-score in assay [13] was -9.06 (active); in assay [15], 1.25 (inactive); in assay [16], 4.9 (inactive); in assay [17] it was 0.0065 (inactive); in [18], -0.811 (inactive); in [19], -6.22. Further, the composite z-score in assay [14] is 0.554 (inactive); in assay [20], 0.0479.
